The text below walks through data of ChEMBL document CHEMBL1961873, “Compounds: GSK PKIS; Assays: Nanosyn kinase panel” (2012).

For experiment [1], the target named is T1, Mitogen-activated protein kinase 12 (Homo sapiens) (UniProt P53778).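 Further: values are averaged p38gamma kinase inhibition readings, compounds tested at 1 µM.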
T1 sequence (whole entry): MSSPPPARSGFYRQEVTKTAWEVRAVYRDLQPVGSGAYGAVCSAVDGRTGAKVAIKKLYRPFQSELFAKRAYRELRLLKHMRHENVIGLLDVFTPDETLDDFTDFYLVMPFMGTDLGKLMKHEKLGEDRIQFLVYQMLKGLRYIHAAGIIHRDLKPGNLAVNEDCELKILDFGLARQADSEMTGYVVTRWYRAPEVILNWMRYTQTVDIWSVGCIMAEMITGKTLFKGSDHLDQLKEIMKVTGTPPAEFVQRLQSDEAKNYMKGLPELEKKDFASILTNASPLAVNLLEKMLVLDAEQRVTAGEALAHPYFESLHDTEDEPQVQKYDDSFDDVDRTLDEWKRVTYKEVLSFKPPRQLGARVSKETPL
The settings on record: at 1 µM.

Experiment [2] has as its target SRSF protein kinase 1 (Homo sapiens) (UniProt Q96SB4). The following applies: at 0.1 µM.
For experiment [3] the target is unchanged. The settings on record: at 1 µM.
The target of experiment [4] is Phosphatidylinositol 4,5-bisphosphate 3-kinase catalytic subunit alpha isoform (Homo sapiens) (UniProt P42336). The following applies: at 0.1 µM.
The target is the same in experiment [5]. The following applies: at 1 µM.
The target of experiment [6] is T2, Phosphatidylinositol 4,5-bisphosphate 3-kinase catalytic subunit delta isoform (Homo sapiens) (UniProt O00329).
T2 sequence (whole entry): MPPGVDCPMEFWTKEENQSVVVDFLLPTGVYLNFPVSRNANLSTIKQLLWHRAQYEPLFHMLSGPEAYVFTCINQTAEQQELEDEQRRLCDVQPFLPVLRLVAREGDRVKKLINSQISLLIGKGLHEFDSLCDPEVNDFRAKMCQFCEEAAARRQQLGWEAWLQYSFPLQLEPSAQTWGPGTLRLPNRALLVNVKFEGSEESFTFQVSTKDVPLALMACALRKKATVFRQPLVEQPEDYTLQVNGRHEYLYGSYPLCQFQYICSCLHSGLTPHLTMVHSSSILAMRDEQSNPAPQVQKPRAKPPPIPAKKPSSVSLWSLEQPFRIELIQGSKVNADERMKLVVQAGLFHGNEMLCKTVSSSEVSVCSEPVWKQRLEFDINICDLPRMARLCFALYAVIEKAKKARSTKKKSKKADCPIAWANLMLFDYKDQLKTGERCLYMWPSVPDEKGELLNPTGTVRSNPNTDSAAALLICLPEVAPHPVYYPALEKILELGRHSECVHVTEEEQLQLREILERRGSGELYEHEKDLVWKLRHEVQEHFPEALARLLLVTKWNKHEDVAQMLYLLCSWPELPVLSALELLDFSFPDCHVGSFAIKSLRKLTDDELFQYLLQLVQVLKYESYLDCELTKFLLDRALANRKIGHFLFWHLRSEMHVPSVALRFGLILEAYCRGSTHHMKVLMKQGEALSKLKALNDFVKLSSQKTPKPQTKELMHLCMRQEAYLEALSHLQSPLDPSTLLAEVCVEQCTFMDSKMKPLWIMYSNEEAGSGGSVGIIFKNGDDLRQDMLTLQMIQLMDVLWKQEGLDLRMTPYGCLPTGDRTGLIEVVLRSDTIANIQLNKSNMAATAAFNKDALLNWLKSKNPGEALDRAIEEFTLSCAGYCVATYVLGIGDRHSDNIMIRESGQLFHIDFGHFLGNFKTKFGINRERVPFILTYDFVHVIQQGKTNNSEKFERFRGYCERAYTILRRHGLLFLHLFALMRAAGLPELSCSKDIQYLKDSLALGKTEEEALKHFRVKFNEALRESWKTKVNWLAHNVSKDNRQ
The settings on record: at 0.1 µM.

Experiment [7] has as its target T2, Phosphatidylinositol 4,5-bisphosphate 3-kinase catalytic subunit delta isoform (Homo sapiens). The settings on record: at 1 µM.
For experiment [8], the target named is Phosphatidylinositol 4-kinase beta (Homo sapiens) (UniProt Q9UBF8). The following applies: at 0.1 µM.
The target is the same in experiment [9]. The settings on record: at 1 µM.
Experiment [10] addresses Sphingosine kinase 1 (Homo sapiens) (UniProt Q9NYA1). The settings on record: at 0.1 µM.
The target is the same in experiment [11]. The settings on record: at 1 µM.
Experiment [12] addresses T3, Sphingosine kinase 2 (Homo sapiens) (UniProt Q9NRA0).
T3 sequence (whole entry): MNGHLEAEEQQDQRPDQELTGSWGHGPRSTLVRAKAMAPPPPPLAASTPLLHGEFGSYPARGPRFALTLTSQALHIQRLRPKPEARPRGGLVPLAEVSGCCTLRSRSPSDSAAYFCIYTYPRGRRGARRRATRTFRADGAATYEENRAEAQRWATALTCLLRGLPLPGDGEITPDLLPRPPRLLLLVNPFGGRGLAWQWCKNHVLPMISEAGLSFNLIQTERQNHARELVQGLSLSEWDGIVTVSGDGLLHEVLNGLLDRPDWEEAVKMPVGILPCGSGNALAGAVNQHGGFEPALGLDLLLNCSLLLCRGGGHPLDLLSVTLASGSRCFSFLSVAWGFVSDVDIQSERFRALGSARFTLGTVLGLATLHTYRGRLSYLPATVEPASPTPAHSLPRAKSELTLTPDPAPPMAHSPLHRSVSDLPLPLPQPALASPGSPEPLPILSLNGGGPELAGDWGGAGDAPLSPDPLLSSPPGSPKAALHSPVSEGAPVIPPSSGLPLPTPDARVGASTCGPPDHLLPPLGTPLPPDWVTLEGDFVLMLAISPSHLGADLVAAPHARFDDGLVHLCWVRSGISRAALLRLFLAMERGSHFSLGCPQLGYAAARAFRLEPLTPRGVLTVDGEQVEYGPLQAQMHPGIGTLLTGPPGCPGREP
The settings on record: at 0.1 µM.

Experiment [13] addresses T3, Sphingosine kinase 2 (Homo sapiens). The settings on record: at 1 µM.
Experiment [14] addresses Casein kinase II subunit alpha (Homo sapiens) (UniProt P68400). The settings on record: at 0.1 µM.
Experiment [15] shares this target. The settings on record: at 1 µM.
In experiment [16] the target is T4, Inhibitor of nuclear factor kappa-B kinase subunit alpha (Homo sapiens) (UniProt O15111).
T4 sequence (whole entry): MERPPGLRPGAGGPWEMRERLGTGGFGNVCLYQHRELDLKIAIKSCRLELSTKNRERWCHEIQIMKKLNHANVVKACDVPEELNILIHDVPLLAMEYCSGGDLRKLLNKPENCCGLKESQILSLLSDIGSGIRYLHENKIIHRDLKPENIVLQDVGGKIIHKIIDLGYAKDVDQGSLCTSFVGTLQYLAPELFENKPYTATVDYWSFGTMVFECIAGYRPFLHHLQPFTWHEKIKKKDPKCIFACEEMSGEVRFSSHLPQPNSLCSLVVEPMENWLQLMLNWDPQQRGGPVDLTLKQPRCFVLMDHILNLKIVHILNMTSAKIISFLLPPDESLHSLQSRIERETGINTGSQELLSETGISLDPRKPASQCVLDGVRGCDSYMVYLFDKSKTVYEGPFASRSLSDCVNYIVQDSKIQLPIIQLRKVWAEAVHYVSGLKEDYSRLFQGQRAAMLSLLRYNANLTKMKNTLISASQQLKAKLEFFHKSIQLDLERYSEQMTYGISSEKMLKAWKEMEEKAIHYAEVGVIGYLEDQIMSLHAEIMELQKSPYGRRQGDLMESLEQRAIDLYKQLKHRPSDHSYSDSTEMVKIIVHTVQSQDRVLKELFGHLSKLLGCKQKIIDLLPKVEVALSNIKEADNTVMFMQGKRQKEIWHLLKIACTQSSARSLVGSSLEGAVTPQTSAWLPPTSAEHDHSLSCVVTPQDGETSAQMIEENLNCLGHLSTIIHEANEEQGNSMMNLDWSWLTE
The following applies: at 0.1 µM.

The target in experiment [17] is T4, Inhibitor of nuclear factor kappa-B kinase subunit alpha (Homo sapiens). The following applies: at 1 µM.
Experiment [18] addresses T5, Inhibitor of nuclear factor kappa-B kinase subunit beta (Homo sapiens) (UniProt O14920).
T5 sequence (whole entry): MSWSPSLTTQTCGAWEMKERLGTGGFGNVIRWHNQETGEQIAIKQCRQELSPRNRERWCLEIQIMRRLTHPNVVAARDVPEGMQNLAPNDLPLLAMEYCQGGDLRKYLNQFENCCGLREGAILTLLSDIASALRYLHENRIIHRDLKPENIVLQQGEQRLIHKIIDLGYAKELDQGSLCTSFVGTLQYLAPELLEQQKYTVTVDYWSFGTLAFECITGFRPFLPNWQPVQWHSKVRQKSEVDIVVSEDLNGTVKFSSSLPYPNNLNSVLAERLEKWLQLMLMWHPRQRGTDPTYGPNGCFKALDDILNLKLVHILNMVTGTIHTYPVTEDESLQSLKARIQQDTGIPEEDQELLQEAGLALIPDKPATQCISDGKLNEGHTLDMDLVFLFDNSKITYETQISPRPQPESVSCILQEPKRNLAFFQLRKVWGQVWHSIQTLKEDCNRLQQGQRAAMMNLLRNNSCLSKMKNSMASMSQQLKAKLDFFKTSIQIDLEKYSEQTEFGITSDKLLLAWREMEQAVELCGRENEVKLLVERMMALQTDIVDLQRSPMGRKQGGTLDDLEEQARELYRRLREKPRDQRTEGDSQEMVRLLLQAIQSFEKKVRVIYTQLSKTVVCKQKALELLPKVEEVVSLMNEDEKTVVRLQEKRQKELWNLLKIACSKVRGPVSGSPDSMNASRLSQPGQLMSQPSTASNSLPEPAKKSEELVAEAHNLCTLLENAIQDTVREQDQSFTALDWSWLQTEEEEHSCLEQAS
The following applies: at 0.1 µM.

Experiment [19] has as its target T5, Inhibitor of nuclear factor kappa-B kinase subunit beta (Homo sapiens). The settings on record: at 1 µM.
The target in experiment [20] is T6, Inhibitor of nuclear factor kappa-B kinase subunit epsilon (Homo sapiens) (UniProt Q14164).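 Further: mean inhibition of IKKε reported, from the GSK PKIS dataset.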
T6 sequence (whole entry): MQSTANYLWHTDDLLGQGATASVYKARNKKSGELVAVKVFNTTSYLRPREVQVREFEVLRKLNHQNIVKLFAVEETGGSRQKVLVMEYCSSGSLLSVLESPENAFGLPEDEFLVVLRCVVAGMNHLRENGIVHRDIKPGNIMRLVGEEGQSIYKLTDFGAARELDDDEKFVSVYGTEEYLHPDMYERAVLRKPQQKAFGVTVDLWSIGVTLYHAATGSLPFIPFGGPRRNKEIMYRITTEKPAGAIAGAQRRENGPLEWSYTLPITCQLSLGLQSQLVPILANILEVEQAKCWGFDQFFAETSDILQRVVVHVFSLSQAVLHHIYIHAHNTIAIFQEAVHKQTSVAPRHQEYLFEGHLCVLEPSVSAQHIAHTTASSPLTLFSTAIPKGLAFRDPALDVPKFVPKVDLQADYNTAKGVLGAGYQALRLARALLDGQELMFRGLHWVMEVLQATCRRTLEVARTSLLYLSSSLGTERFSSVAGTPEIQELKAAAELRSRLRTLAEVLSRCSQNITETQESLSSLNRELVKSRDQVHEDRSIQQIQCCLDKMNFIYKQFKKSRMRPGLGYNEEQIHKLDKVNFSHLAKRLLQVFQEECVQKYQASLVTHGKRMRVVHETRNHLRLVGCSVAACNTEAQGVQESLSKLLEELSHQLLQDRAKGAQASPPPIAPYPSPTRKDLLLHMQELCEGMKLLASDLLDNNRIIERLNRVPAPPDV
The following applies: at 0.1 µM.

Usually inhibition stands for the relative decrease from the control value, in per cent.

Chain of SRSF protein kinase 1 (Homo sapiens) (Q96SB4 whole entry): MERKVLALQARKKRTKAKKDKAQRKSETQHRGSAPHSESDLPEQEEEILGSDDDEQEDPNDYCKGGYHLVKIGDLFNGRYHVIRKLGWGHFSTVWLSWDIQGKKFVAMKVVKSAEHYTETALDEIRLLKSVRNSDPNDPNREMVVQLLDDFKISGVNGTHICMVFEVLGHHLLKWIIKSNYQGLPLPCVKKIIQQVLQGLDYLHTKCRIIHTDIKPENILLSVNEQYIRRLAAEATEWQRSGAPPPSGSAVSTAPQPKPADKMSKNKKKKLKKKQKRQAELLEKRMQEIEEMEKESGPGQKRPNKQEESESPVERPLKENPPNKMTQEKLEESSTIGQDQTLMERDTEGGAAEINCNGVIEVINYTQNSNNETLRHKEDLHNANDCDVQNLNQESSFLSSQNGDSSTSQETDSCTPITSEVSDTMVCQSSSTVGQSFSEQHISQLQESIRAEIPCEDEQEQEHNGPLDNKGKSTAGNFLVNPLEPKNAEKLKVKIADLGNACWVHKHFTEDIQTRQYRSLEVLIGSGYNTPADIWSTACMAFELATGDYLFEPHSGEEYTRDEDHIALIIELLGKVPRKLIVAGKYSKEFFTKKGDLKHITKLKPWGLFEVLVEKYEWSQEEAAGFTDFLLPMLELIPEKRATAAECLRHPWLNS
Chain of Casein kinase II subunit alpha (Homo sapiens) (P68400 whole entry, looked up): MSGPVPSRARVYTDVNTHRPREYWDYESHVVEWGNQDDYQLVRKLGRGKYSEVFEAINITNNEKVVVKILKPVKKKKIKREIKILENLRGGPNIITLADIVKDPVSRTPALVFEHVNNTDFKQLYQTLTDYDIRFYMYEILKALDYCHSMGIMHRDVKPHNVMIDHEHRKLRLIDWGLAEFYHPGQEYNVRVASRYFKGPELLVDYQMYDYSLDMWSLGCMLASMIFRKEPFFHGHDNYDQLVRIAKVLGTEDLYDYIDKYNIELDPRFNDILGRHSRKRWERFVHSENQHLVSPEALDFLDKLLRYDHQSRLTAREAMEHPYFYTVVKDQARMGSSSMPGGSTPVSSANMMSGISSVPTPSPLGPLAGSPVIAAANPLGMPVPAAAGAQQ
Chain of Phosphatidylinositol 4,5-bisphosphate 3-kinase catalytic subunit alpha isoform (Homo sapiens) (P42336 whole entry, canonical isoform): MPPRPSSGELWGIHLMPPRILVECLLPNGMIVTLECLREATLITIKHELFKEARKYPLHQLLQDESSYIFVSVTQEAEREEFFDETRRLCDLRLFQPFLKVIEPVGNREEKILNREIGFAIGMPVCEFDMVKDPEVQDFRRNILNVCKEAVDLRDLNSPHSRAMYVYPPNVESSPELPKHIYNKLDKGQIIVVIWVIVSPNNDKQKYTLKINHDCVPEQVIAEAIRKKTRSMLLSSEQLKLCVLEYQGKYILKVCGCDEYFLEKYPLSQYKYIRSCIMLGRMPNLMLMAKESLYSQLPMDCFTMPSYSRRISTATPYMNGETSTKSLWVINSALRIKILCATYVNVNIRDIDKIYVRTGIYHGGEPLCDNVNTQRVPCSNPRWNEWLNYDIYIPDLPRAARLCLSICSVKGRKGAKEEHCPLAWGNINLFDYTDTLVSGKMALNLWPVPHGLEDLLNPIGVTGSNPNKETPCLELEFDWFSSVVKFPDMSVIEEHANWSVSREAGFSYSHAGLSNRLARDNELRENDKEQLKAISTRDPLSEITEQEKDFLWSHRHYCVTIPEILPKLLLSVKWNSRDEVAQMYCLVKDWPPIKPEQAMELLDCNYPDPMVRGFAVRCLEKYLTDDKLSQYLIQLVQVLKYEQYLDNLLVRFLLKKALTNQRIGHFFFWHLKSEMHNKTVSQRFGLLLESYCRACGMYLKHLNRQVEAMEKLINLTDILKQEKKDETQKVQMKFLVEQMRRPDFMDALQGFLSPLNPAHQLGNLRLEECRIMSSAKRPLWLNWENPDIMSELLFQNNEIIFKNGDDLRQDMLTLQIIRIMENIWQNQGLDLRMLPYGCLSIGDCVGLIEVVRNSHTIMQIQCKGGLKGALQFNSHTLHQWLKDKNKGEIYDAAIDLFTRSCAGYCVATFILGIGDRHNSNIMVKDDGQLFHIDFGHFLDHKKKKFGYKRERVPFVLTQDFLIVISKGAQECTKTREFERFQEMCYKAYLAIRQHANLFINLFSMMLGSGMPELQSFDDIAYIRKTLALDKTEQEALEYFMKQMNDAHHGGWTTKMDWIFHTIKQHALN
Chain of Sphingosine kinase 1 (Homo sapiens) (Q9NYA1 whole entry): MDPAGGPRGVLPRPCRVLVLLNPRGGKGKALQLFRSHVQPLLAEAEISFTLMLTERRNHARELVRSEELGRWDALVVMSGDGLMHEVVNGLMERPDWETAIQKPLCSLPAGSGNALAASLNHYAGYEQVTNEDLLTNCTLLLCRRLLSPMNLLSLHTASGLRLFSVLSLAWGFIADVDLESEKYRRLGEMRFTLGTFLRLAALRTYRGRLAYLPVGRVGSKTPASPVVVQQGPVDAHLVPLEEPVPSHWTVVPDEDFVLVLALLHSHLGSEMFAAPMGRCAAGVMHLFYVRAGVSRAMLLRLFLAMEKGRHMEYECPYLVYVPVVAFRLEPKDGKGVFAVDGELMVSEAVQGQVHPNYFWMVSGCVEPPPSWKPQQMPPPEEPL
Chain of Phosphatidylinositol 4-kinase beta (Homo sapiens) (Q9UBF8 2-816 limits assumed): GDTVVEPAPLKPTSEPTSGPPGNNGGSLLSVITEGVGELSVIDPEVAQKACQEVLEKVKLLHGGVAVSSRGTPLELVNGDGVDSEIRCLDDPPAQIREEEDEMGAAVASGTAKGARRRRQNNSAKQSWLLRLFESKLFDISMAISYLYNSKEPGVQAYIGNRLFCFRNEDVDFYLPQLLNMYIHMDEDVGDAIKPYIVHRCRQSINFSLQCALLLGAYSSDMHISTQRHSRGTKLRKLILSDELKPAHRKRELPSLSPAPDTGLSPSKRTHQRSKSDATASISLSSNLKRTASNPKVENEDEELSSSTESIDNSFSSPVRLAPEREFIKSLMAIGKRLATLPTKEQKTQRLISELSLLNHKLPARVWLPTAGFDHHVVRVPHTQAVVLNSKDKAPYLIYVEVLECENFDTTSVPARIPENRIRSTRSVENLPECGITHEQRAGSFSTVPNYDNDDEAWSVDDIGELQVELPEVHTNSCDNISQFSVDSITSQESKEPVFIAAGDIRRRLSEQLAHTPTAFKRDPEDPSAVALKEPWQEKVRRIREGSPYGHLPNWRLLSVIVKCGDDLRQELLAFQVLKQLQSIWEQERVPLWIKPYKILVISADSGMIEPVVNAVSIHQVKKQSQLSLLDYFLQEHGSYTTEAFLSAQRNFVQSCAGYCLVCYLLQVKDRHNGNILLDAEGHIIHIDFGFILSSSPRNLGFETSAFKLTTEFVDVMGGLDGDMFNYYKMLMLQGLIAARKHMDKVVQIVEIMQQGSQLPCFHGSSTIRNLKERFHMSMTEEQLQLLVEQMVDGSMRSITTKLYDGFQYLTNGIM

Consider `CCn1c(-c2nonc2N)nc2cnc(Oc3cccc(NC(=O)c4ccc(OCCN5CCOCC5)cc4)c3)cc21`, for which the inhibition in [1] is 3.67%; in experiment [2] it was -1.96%; in experiment [3], -3.13%; in experiment [4], 2.83%; in experiment [5], 3.79%; in experiment [6] it was 1.26%. Further, the inhibition is 3.06% in experiment [7]; -7.57% in experiment [8]; -2.56% in [9]; 3.68% in experiment [10]; -0.28% in [11]; 0.73% in experiment [12]. For the same compound, the inhibition is -0.35% in experiment [13]; 2.94% in experiment [14]; 5.71% in experiment [15]; 11% in experiment [16]; 10.1% in experiment [17]; 5.72% in experiment [18]. For the same compound, the results for the inhibition in experiment [19] and in [20] were 2.67% and 7.92%, respectively.

For the compound `COc1ccccc1Nc1ncc(-c2ccccc2)o1`, the inhibition in experiment [1] was 4.08%; in experiment [2], -4.21%; in experiment [3] it was -2.61%; in experiment [4], 5.32%; in [5], 6.11%; in experiment [6], 0.95%. For the same compound, the inhibition in [7] is 2.27%; in experiment [8] it was -0.97%; in [9], 0.94%; in [10], 0%; in experiment [11], -6.75%; in [12], -0.59%. Besides, the inhibition in [13] was -0.16%; in experiment [14] it was 6.18%; in experiment [15] it was 8.04%; in [16], 10.7%; in experiment [17], 9.03%; in [18], 9.9%. Further, the inhibition in [19] was determined as 9.61%; in experiment [20], 9.49%.

Turning to `CS(=O)(=O)CCNCc1nc(-c2ccc3ncnc(Nc4ccc(F)c(Cl)c4)c3c2)cs1`, the inhibition in experiment [1] was 1.73%; in experiment [2] it was -0.47%; in experiment [3], 1.62%; in [4], 1.55%; in experiment [5], 16.8%; in [6] it was 1.95%. For the same compound, the inhibition is 5.42% in experiment [7]; 6.61% in experiment [8]; 5.06% in experiment [9]; -0.56% in [10]; 0.42% in [11]; 0.49% in [12]. Besides, the inhibition in experiment [13] is -0.93%; in [14], 1.14%; in experiment [15], 5.94%; in experiment [16] it was -4.65%; in [17] it was -4.39%; in [18] it was -0.32%. The values for the inhibition in experiment [19] and in experiment [20] were 1.99% and 1.53%, respectively.
